aGal spleen mod: alpha-galactosidase A (human) modulation. P06280. Potency, µM (highest dose often 80 µM), without a hit: at the highest dose activity change, negative = inhibition, hits mostly inhibitors. human spleen homogenate, 4MU-alpha-Gal fluorescence, 40 min. AID 2107. 240,000 compounds, 0.008% hits;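 also: potency is read from the fitted curve at half-maximal effect; 0% = enzyme with vehicle and -100% = no enzyme basal signal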
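Human spleen homogenate (1 ug) as enzyme source, 4-methylumbelliferyl-alpha-D-galactopyranoside 1 mM final, citrate/phosphate pH 5.0 with 0.01% Tween-20. Compounds 40 min at 37C, NaOH/glycine stop; fluorescence Ex 365/Em 440, Hill-fit AC50.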
HTT cytoprotect: cytoprotection in Huntington HTT-Q103 PC12 cell model. PC12 HTT-Q103 induced, cytoprotection, ATP luminescence, 40 h. Potency, µM (series often up to 56.4 µM), for the others: cytoprotection (ATP increase), most hits filed as activators. 230,000 compounds, 0.14% hits; also: potency is read from the fitted curve at half-maximal effect; % of control where 0% means no effect; nearly all actives have a fitted effect of over 45% in size
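Quantitative HTS on tebufenozide-induced (100 nM) PC12 cells expressing HTTQ103 exon 1–GFP; compounds tested as a concentration series; survival measured via cellular ATP.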
GLA inh pH 4.5: alpha-galactosidase A (human) inhibition, pH 4.5. activity change, negative = inhibition, % at 105 µM. purified enzyme, 4-MU-alpha-Gal fluorescence, pH 4.5. 230,000 tested, under 10 active;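 also: 0% = full activity with enzyme and -100% = basal without enzyme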
Target sequence (P06280 whole entry, looked up): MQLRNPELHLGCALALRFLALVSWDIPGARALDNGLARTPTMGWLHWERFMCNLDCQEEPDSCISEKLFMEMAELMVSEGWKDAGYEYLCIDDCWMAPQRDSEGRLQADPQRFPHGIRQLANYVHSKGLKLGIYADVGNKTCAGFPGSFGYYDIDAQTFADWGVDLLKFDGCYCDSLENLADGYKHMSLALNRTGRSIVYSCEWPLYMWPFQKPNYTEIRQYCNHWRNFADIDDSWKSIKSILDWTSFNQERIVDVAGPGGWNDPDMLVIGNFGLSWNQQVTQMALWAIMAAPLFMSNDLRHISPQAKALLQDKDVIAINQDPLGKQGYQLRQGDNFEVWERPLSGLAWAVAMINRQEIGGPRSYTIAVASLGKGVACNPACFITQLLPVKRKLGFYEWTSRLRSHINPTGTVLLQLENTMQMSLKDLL
ERK EGF inh: EGF-driven ERK pathway inhibition | HEK293-V1b, EGF-stimulated phospho-ERK AlphaScreen | Potency, µM (highest dose often 11.5 µM), for inactives: top-dose activity change, negative = inhibition, actives largely listed as inhibitors | 130,000 compounds, 0.41% hits | AID 1454;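 also: potency is read from the fitted curve at half-maximal effect; plate controls were stimulated vehicle wells for no effect and unstimulated vehicle basal for full effect; nearly all actives have a fitted effect of over 55% in size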
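HEK293 cells stably expressing V1b receptor, serum-reduced (1% FBS) overnight, pretreated 30 min with compound, then stimulated 5 min with 25 nM EGF; phospho-ERK detected by AlphaScreen SureFire. AC50 from Hill fits, normalized to DMSO and EGF.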
HTT aggregate: inhibitors of mutant huntingtin aggregate formation in PC12 cells; PC12 HttQ103-GFP aggregates, Acumen cytometry, 40 h; 220,000 compounds, 1.1% hits; Potency, µM (highest dose often 46.1 µM), for inactives: top-dose activity change, negative = inhibition, most hits filed as inhibitors; also: potency is read from the fitted curve at half-maximal effect; % is scaled to controls: 0 for no effect and ±100 for the full control effect; nearly all actives have a fitted effect of over 60% in size
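Using laser scanning cytometry, GFP-positive aggregates were counted after lysis of PC12 cells induced with 100 nM tebufenozide to express HTT exon 1 Q103–GFP. Compounds were tested in titration.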
The depositor's hits bear a star; ? = inconclusive; nt = no result given; ! = not confirmed by another sample; [ ] = dose if it differs, or a comment. Hits are enriched below; roughly 1.2% of the tested compounds scored in any of these assays. Calls follow the shape of the dose curve; as a rule, active = well fitted curve in the direction sought with a large enough effect; inconclusive = small, poorly fitted or top-dose-only effect, or another doubt; inactive = no such curve, though single readings can be large; an effect the other way counts as inactive or inconclusive.

SMILES	aGal spleen mod	HTT cytoprotect	GLA inh pH 4.5	ERK EGF inh	HTT aggregate
Cc1ccc(NC(=S)NCCC(c2ccccc2)c2ccccc2)c(C)c1	1%	15%[10 µM]	-5	nt	13µM*
COc1ccc(C)cc1S(=O)(=O)N(CC(=O)NCc1ccc(Cl)cc1)Cc1ccccc1	1%	-25%[10 µM]	-8	nt	28µM*
CC(C)c1ccccc1S(=O)(=O)c1cc(N)c2ncccc2c1[N+](=O)[O-]	0%	7.9µM*	-2	5%	nt
O=C1CSC(=S)N1c1cccnc1	6%	-13%[0.074 µM]	2	nt	-20%
Cc1ccc(OCc2nnc(SCCN3CCOCC3)n2C)cc1	-14%	-2%[10 µM]	0	nt	-8%
O=C(/C=C/c1ccc(O)cc1)OC[C@H]1O[C@@H](Oc2c(-c3ccc(O)cc3)oc3cc(O)cc(O)c3c2=O)[C@H](O)[C@@H](O)[C@@H]1O	-9%	nt	nt	nt	nt
CCCCc1nc2c(c3c1C[C@H](C)OC3)CN(C(=O)c1ccco1)CC2	3%[17.5 µM]	-12%[10 µM]	7	nt	nt
Cn1cc(-c2nc3cnc(N4CCOCC4)nc3n(CCC#N)c2=O)c2ccccc21	1%	-9%	nt	nt	nt
O=C(NC(NC(=S)Nc1ccc(F)c([N+](=O)[O-])c1)C(Cl)(Cl)Cl)C(c1ccccc1)c1ccccc1 (centres undefined)	-7%	nt	nt	nt	nt
CCOCCCNc1ncnc2c1[nH]c1ccccc12	7%	-8%	2	nt	10µM*
CCCN1C(=O)/C(=C/c2ccc(N3CCCC3)c(C)c2)NC1=S	?	-106%	-28	nt	13µM*
O=C(/C=C/c1cccc(Cl)c1)Nc1ncccn1	2%	27%[10 µM]	3	-1%	-18%
CCCCNC(=O)NS(=O)(=O)c1ccc(CO)cc1	3%	nt	nt	nt	nt
Cc1cccc(/C=N/Nc2ccc3ccccc3n2)c1	2%	-51%[10 µM]	-22	4%	?
CC(C)(C)c1cc(Br)c(O)c(N=Nc2ccc(S(=O)(=O)N3CCOCC3)cc2)c1	9%	14%[10 µM]	-10	25µM*	5%
CCOC(=O)C1=C(c2ccccc2)c2cc(OC)ccc2OC1C(=O)OCC (centres undefined)	-3%[119 µM]	-29%	-14	nt	nt
Cc1c(/C=N/NC(=O)C2(O)c3ccccc3-c3ccccc32)cnn1C	3%	nt	3	1%	11%
CC(C)C[C@H](NC(=O)[C@H](CO)NC(=O)[C@H](C)NC(=O)[C@H](CCCN=C(N)N)NC(=O)[C@H](CCCN=C(N)N)NC(=O)[C@@H](N)CC(C)C)C(=O)NCC(=O)O	4%	nt	nt	nt	nt
N#C/C(=N\O)c1nc(-c2ccccc2)cs1	6%	-7%	8	nt	8.9µM*!
COc1cccc(Nc2nc3ccccc3nc2NS(=O)(=O)c2cccs2)c1	8%	-77%	0	nt	14µM*
CC1(C)CCC(NC(=O)[C@@H](N)CCC(=O)O)CC1	-4%	20%	7	19%	-11%
CC(=O)Nc1ccn(C2OC(C(COC(C)=O)NC(=O)C3CCCN3C(=O)OC(C)(C)C)C(OC(C)=O)C2OC(C)=O)c(=O)n1 (centres undefined)	3%	nt	nt	nt	nt
OC(COCc1ccc(Cl)cc1)CN1CCN(CC(O)COCc2ccc(Cl)cc2)CC1 (centres undefined)	13%	-20%[10 µM]	-9	nt	4µM*
CCN(CC)c1ccc(NC2CC(=O)N(CCc3ccc(OC)cc3)C2=O)cc1 (centres undefined)	-8%	23%[10 µM]	4	35µM*	31%[9.22 µM]
CC(=O)Nc1ccc(SCC(Cc2ccccc2)N2CCN(CCc3ccccc3)CCC2=O)cc1 (centres undefined)	7%	nt	nt	nt	nt
SMILES	aGal spleen mod	HTT cytoprotect	GLA inh pH 4.5	ERK EGF inh	HTT aggregate
NCCCCCc1cnc[nH]1	-5%	0.79µM*	-23	nt	nt
Cc1cc(/C=C2\NC(=S)N(C)C2=O)ccc1N1CCCC1	-2%	-19%	?	-3%	-12%
O=C(Nc1ccc(N2CCN(C(=O)c3cccs3)CC2)c(Cl)c1)c1ccco1	-12%	-1%[10 µM]	-4	nt	-26%
C/C1=C/CC(C)(C)/C=C/C/C(C)=C/CC1	20%	nt	0	24%	nt
CC[C@]1(O)C[C@H]2CN(CCc3c([nH]c4ccccc34)[C@@](C(=O)OC)(c3cc4c(cc3OC)N(C=O)[C@H]3[C@@](O)(C(=O)OC)[C@H](OC(C)=O)[C@]5(CC)C=CCN6CC[C@]43[C@@H]65)C2)C1	nt	-321%	nt	nt	?
COc1cc2[nH]c3c(N4CCN(c5ccccn5)CC4)ncnc3c2cc1OC	-1%	-165%[0.074 µM]	-6	nt	20µM*
Cn1c(N)c(C(=O)COC(=O)c2ccc(Cl)nc2)c(=O)n(C)c1=O	-1%	3.2µM*	-8	-3%	-7%
CCc1cc(-c2[nH]ncc2-c2ccc3c(c2)OCO3)c(O)cc1O	-4%	-24%	nt	-8%[57.5 µM]	11µM*
CC(c1ccon1)N(C)Cc1cn(Cc2ccccc2)nc1-c1ccc2c(c1)OCO2 (centres undefined)	-11%	-74%	-16	-41%	14µM*
CN(c1ccc(OCC(=O)OCC(=O)Nc2ccccc2)cc1)S(=O)(=O)c1cccs1	-1%	-80%[1.9 µM]	-15	10%	1.3µM*
CC(C)C(=O)N(c1ccc2oc(=O)sc2c1)S(=O)(=O)c1cccs1	-4%	13µM*	-12	nt	nt
CCCNC(=O)c1cc2c3ccccc3n(C)c2s1	4%	8%[10 µM]	-4	nt	-5%
O=C(NC1CCS(=O)(=O)C1)/C(=C/c1ccco1)NC(=O)c1ccccc1 (centres undefined)	-9%	0.14µM*	9	11%	0.18µM*
Cn1nc(C(F)(F)F)c(C#N)c1N1CCN(c2ccc(F)cc2)CC1	-2%	28%	0	nt	11µM*
CCCC[C@H]1CCCO[C@@](C(=O)NCCN2CCOCC2)(C(F)(F)F)C1	8%	nt	nt	nt	nt
